31 molecules from PubChem BioAssay (NCATS) can be followed below.

Inconclusive results are not listed. A number with no mark means an inactive call. Active and inactive are the calls of the source. Unless noted, the call rests on the fitted dose curve; in most records, active means well fitted curve in the direction sought with a large enough effect; inconclusive means small, poorly fitted or top-dose-only effect, or another doubt; inactive means no such curve, though single readings can be large; an effect the other way counts as inactive or inconclusive.

A short description of experiment [1]: qHTS for Inhibitors of Plasmodium falciparum (DD2) proliferation (AID 504314).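 Further: parasite DNA measured by SYBR Green fluorescence after red cell lysis; plate controls were DMSO vehicle for no effect and artemisinin wells for full effect.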 The gist of the method: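 Fluorescence read-out (ex 485/em 535 nm) of SYBR Green-stained parasite DNA quantifies intraerythrocytic growth. Cultures at 0.3% parasitemia and 2.5% hematocrit were treated for 72 h; data normalized to DMSO and 0.29 uM artemisinin wells.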
A short description of experiment [2]: qHTS for Inhibitors of Plasmodium falciparum (HB3) proliferation (AID 504318). Further: nearly all actives have a fitted effect of over 60% in size. Further: potency means the concentration at half of the fitted maximal effect.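 On activity change, negative = inhibition: 0% = DMSO vehicle and -100% = artemisinin control.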 The gist of the method: (§1)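 Erythrocytes infected with P. falciparum line (0.3% parasitemia, 2.5% hematocrit final) incubated with compounds 72 h at 37 °C, 5% CO2; SYBR Green lysis buffer added, fluorescence read next day. Normalized to 0.29 uM artemisinin and DMSO.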
Experiment [3] is described as follows: qHTS for Inhibitors of Plasmodium falciparum (CP250) proliferation (AID 504320).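 Further: plate controls were DMSO vehicle for no effect and 0.29 µM artemisinin control for full effect.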 The gist of the method: as §1
For orientation: qHTS replaces the single test concentration by a dilution series.

In experiment [4] the target is Atrial natriuretic peptide receptor 1 (Homo sapiens) (UniProt P16066). Put plainly: Natriuretic polypeptide receptor (hNpr1) antagonism - Pilot CMLD screen (AID 1347052; calls by dose curve;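 further: cGMP level read as GloSensor luciferase luminescence after agonist stimulation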; further: potency means the concentration at half of the fitted maximal effect;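 on activity change, negative = inhibition: HEK293 cells with hNpr1 stimulated by hNppA peptide at 0.1 nM; series mostly up to about 9.2 µM; on the % scale 0 is the no-effect control and ±100 the full control effect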).
Chain of Atrial natriuretic peptide receptor 1 (Homo sapiens) (P16066 whole entry, looked up): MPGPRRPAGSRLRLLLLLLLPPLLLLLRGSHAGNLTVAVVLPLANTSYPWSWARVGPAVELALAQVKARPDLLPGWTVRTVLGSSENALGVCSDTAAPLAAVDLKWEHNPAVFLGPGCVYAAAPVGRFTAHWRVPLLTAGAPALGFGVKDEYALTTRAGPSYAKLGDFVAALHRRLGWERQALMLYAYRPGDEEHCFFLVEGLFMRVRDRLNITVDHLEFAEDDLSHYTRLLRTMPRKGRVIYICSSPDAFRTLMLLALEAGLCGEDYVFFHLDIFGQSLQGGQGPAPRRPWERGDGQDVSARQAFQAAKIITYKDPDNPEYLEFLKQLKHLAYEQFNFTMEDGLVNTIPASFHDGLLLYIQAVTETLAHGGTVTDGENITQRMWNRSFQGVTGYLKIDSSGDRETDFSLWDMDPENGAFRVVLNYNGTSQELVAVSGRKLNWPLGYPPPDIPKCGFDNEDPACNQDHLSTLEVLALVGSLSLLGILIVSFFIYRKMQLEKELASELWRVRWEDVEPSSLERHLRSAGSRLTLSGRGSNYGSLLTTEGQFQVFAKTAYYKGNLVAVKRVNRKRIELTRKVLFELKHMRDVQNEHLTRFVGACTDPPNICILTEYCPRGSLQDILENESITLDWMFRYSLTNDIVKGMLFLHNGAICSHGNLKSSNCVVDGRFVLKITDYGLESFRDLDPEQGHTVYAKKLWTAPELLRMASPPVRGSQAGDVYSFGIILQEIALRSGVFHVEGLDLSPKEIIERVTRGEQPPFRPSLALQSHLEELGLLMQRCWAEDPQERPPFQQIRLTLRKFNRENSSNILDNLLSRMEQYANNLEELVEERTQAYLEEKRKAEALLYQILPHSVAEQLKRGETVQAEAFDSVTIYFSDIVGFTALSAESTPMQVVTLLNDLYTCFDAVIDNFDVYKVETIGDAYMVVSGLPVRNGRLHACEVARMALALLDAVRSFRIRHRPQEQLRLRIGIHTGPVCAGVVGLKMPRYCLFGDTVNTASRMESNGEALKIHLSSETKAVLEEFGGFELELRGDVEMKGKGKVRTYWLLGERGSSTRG
The target in experiment [5] is Cytochrome P450 2C9 (Homo sapiens) (UniProt P11712). Put plainly: qHTS Assay for Inhibitors and Substrates of Cytochrome P450 2C9 (AID 883). Further: on the % scale 0 is the no-effect control and ±100 the full control effect; nearly all actives have a fitted effect of over 60% in size. The gist of the method: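 Luminescent read-out of deoxyluciferin hydroxylation, normalized to 57uM sulphaphenazole (AC100). Reaction: 10nM enzyme, 100uM Luciferin-H (equal to KM), 25mM KPO4, 10 min compound preincubation, then 60 min with NADPH regeneration, both at 37C.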
Chain of Cytochrome P450 2C9 (Homo sapiens) (P11712 whole entry, looked up): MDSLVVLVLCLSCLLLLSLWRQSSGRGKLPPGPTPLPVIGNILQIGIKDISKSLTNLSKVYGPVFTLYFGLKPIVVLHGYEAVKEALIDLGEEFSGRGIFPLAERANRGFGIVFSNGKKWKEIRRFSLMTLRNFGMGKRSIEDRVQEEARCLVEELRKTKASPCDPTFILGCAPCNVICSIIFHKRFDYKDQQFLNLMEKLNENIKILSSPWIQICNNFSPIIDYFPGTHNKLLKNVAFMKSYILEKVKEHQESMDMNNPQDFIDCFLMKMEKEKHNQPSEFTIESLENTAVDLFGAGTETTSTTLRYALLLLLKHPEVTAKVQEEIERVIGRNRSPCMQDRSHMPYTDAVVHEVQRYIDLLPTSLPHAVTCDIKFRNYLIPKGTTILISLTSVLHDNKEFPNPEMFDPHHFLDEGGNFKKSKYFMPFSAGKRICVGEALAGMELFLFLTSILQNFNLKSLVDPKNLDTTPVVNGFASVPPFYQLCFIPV

The target of experiment [6] is Cytochrome P450 2D6 (Homo sapiens) (UniProt P10635). Put plainly: qHTS Assay for Inhibitors and Substrates of Cytochrome P450 2D6 (AID 891).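 Further: luciferin methyl ether substrate demethylated by CYP2D6 with NADPH regeneration; on the % scale 0 is the no-effect control and ±100 the full control effect; nearly all actives have a fitted effect of over 60% in size.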 The gist of the method:
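Human CYP2D6 (5 nM) with 30 uM Luciferin-ME EGE (at Km) in 100 mM KPO4, compound preincubated 10 min, then NADPH regeneration system for 60 min at room temperature. Luciferin read by luminescence; normalized to 1.43 uM quinidine.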

Experiment [7] deals with Cytochrome P450 2C19 (Homo sapiens) (UniProt P33261). Put plainly: qHTS Assay for Inhibitors and Substrates of Cytochrome P450 2C19 (AID 899). Further: nearly all actives have a fitted effect of over 60% in size. Further: potency means the concentration at half of the fitted maximal effect. On activity, negative = inhibition: on the % scale 0 is the no-effect control and ±100 the full control effect. The gist of the method: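 Luminescence readout of luciferin formed from 10uM Luciferin-H EGE (KM level) by 5 nM CYP2C19 in 50mM KPO4. 60 min NADPH-driven reaction at 37C after 10 min compound preincubation; data scaled to 57uM ketoconazole inhibition.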
Chain of Cytochrome P450 2C19 (Homo sapiens) (P33261 whole entry, looked up): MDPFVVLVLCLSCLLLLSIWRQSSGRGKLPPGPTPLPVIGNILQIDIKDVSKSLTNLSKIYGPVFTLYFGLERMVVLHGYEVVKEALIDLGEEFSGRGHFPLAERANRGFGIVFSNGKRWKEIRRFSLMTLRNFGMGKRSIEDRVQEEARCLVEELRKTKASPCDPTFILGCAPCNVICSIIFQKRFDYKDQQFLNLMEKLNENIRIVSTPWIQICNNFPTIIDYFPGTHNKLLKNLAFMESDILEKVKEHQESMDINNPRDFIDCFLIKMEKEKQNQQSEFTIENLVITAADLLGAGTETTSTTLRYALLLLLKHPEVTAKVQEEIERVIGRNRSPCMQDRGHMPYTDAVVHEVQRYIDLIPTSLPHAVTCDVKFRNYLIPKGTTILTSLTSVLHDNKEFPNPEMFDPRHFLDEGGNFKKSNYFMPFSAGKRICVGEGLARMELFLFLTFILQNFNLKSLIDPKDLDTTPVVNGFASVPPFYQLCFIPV

Experiment [8] is described as follows: qHTS for Inhibitors of Plasmodium falciparum (7G8) proliferation (AID 504316). Further: nearly all actives have a fitted effect of over 65% in size. Further: potency means the concentration at half of the fitted maximal effect.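 On activity change, negative = inhibition: series mostly up to about 6.7 µM; 0% = DMSO vehicle and -100% = 0.29 µM artemisinin full kill.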 The gist of the method:
as §1

Experiment [9] concerns the target Cytochrome P450 3A4 (Homo sapiens) (UniProt P08684). As to the kind of experiment: qHTS Assay for Inhibitors and Substrates of Cytochrome P450 3A4 (AID 884). Further: series mostly up to about 57 µM; on the % scale 0 is the no-effect control and ±100 the full control effect; nearly all actives have a fitted effect of over 50% in size. The gist of the method: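 20 nM human CYP3A4 with 25 uM Luciferin-PPXE (at KM) in 200 mM KPO4, preincubated 10 min with compound; NADPH regeneration started a 60 min RT reaction. Luciferin detected by luminescence, normalized to 57 uM ketoconazole as full inhibition.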

Experiment [10] in a line: qHTS for Inhibitors of Plasmodium falciparum (GB4) proliferation (AID 504315). Further: nearly all actives have a fitted effect of over 50% in size. Further: potency means the concentration at half of the fitted maximal effect.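 On activity change, negative = inhibition: 0% = DMSO vehicle and -100% = 0.29 µM artemisinin control.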 The gist of the method: as §1

Chain of Cytochrome P450 2D6 (Homo sapiens) (P10635 whole entry, looked up): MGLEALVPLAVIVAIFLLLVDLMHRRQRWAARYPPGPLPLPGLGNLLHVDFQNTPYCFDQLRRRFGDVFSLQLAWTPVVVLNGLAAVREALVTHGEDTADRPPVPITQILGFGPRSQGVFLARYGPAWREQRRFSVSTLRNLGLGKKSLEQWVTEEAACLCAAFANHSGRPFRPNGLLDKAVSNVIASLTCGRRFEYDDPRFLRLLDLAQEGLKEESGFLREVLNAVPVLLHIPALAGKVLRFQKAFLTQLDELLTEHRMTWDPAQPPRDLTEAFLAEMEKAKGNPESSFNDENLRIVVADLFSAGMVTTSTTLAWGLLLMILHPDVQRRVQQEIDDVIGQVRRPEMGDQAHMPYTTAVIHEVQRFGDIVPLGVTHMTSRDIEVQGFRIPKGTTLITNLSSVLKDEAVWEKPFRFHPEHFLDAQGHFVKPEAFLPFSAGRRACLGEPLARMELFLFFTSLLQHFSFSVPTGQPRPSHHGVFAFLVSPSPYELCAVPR
Chain of Cytochrome P450 3A4 (Homo sapiens) (P08684 whole entry, looked up): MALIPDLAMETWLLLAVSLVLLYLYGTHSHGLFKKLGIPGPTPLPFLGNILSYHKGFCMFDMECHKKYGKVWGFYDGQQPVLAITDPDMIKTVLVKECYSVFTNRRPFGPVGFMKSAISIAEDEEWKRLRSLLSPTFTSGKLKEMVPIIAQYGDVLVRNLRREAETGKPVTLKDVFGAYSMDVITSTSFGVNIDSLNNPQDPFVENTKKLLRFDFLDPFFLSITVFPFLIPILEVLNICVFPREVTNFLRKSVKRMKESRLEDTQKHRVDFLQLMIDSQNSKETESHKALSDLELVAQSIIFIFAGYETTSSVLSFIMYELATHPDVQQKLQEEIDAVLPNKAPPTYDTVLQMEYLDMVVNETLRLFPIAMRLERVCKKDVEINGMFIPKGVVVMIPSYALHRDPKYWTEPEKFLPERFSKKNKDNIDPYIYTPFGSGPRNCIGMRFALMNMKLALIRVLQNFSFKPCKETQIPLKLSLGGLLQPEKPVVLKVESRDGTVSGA

For `C=C(C)CCCN1C=C(C(=O)OCC)C(c2ccccc2)NC1=O` (configuration not stated), the Potency entry in experiment [1], in experiment [2], in [3] and in experiment [4] was “inactive” each time.
For the molecule `COc1cccc(C(CC2=CCCCC2)NC(=O)C(F)(F)F)c1` (configuration not stated), the Potency result in [1], in experiment [2], in [3] and in [4] was “inactive” each time.
In the case of `CC1(O)C(=O)C=C2C=C(CCCCOCc3ccccc3)OC=C2C1=O` (configuration not stated), the activity change, negative = inhibition was -27.6% [at 11.4 µM] in experiment [5] and -3.73% [at 11.4 µM] in experiment [6]. Also, the activity, negative = inhibition in experiment [7] is -23.3% [at 11.4 µM]. The Potency result in [1], in experiment [8], in experiment [3] and in experiment [4] was “inactive” in each case.
Consider `CCOC(=O)N1C2=NC(C(=O)OC)=C(C(=O)OC)[C@@H]3N(Cc4ccccc4)c4ccccc4[C@]23C[C@H]1C(=O)OC`, for which, in experiment [1], the activity, negative = inhibition is -1.2% [at 1.12 µM]. The Potency entry in experiment [2], in experiment [3] and in [4] was “inactive” throughout.
Take `C=C(C)C(O)C=Cc1ccccc1OC` (configuration not stated): the Potency result in [1], in experiment [2], in [3] and in experiment [4] was “inactive” each time.
`C[C@@H]1CC2CCC[C@@H]2[C@]2(O1)C(=O)Nc1cccc(Br)c12` (some centres not stated): the Potency entry in experiment [1], in [2], in experiment [3] and in experiment [4] was “inactive” in each case.
In the case of `COC(=O)CC=C[C@H](C)[C@@H](OCc1ccccc1Br)C(C)C`, the Potency result in experiment [1], in experiment [2], in [3] and in experiment [4] was “inactive” each time.
For `CC[C@H]1OC(c2ccccc2)[C@H](C)[C@H]2O[C@@H]2[C@@H]1C(=O)OC` (some centres not stated), the Potency result in experiment [1], in experiment [8], in experiment [3] and in experiment [4] was “inactive” each time.
Take `CC(=O)OC[C@H]1O[C@@H](ON=C(C)CCC(=O)OC[C@H]2O[C@H](C#Cc3ccccc3)C=C[C@H]2Oc2ccc(C)cc2)[C@H](OC(C)=O)[C@@H](OC(C)=O)[C@H]1OC(C)=O`: the Potency result in experiment [1], in experiment [2], in [3] and in experiment [4] was “inactive” each time.
With `CC(=O)c1ccc(OCc2ccccc2)c(C)c1O`, the results for the activity change, negative = inhibition in experiment [9] and in [6] were -20.5% [at 11.4 µM] and -4.53% [at 11.4 µM], respectively. Moreover, the Potency in experiment [7] was 0.0501 µM (active).
`CCCNC(=O)OC[C@H]1O[C@H](CCON=CC[C@@H]2C=C[C@H](OC(C)=O)[C@@H](COC(C)=O)O2)C=C[C@H]1Oc1ccc(OC)cc1`: the Potency entry in [10], in experiment [8], in experiment [2], in [3] and in [4] was “inactive” throughout.
With `C=C=CCCN1C(=O)NC(c2ccccc2)C(C(=O)OC)=C1C` (configuration not stated), the Potency result in experiment [10], in experiment [8], in [2], in experiment [3] and in experiment [4] was “inactive” each time.
Take `C[C@@H]1CC[C@H]2C(=O)O[C@H](COc3ccc(C(C)(C)C)cc3)CN2[C@@H]1c1ccc(Br)cc1`: the Potency result in [10], in experiment [8], in [2] and in experiment [4] was “inactive” throughout.
As for `CC(CCN1CCCCc2nc(C)c(C)cc21)=NO[C@H](C)c1cn([C@@H]2COC[C@@H]2O)nn1`, the Potency entry in experiment [10], in experiment [8], in [2] and in experiment [4] was “inactive” each time.
As to `CC(=O)C1=C(C)N(Cc2ccccc2)C(=O)NC1c1ccc(Br)cc1` (configuration not stated), the Potency entry in experiment [10], in experiment [8], in experiment [2] and in experiment [4] was “inactive” throughout.
Consider `C=CCNC(=O)[C@H]1C=C(OC)C(=O)C[C@H]2c3ccccc3C[C@]12C`, for which the Potency result in experiment [10], in [8] and in [4] was “inactive” in each case.
`CC1=C2[C@H](O)[C@H]([C@@H](C)C(=O)NCCC(C)C)CC[C@@]2(C)C=CC1=O`: the Potency entry in [10], in experiment [8] and in experiment [4] was “inactive” in each case.
`O=C1OC2(CCCCC2)CC2=C1[C@H]1O[C@](CCCCN3C(=O)c4ccccc4C3=O)(Cc3ccccc31)O2`: the Potency is 1.69 µM (active) in experiment [10], 1.69 µM (active) in experiment [8] and 1.9 µM (active) in experiment [2]. Moreover, the Potency result in [4] is “inactive”.
For `C=CC[C@@H]1C=C[C@@H](Oc2ccc(OC)cc2)[C@H](CO)O1`, the Potency in experiment [10] was 1.51 µM (active). Besides, in [4], the Potency entry was “inactive”.
For `COc1ccc(COC(=O)NN=C2C[C@@H](O)[C@@H](O)[C@@H]3[C@H]4C(=O)N([C@@H](C)c5ccccc5)C(=O)[C@@H]4CC[C@H]23)cc1`, the Potency result in experiment [10], in [8], in [2], in [3] and in experiment [4] was “inactive” each time.
With `CCCNC(=O)OC[C@H]1O[C@H](CCON=C(C)CCN2CCCc3nc(C)c(C)cc32)C=C[C@H]1Oc1ccc(OC)cc1`, the figures for the Potency in experiment [10], in experiment [8] and in [2] were 1.9 µM (active), 1.35 µM (active) and 1.69 µM (active), respectively. For the same molecule, the Potency entry in experiment [4] is “inactive”.
For the molecule `C[C@H]1CC[C@H]2C(=O)N(Cc3ccccc3)C[C@@H](O)CN2[C@H]1c1cccc(Br)c1`, the Potency result in [10] and in experiment [4] was “inactive” each time.
Take `N#CCCCSc1nnnn1-c1cc(C(F)(F)F)cc(C(F)(F)F)c1`: the Potency result in experiment [10], in [8] and in [4] was “inactive” each time.
With `C#CCCCON=C1C[C@@H](O)[C@H](O)[C@H]2[C@@H]3C(=O)N(c4ccc(F)cc4F)C(=O)[C@@H]3CC[C@@H]12`, the Potency entry in experiment [10], in experiment [8] and in experiment [2] was “inactive” each time. Further, in experiment [4], the Potency was 0.422 µM (active).
Regarding `O=C1C2=C(C(=O)c3ccccc31)[C@H]1O[C@](CCCCN3C(=O)c4ccccc4C3=O)(Cc3c1ccc1ccccc31)O2`, the Potency in [10] was 1.69 µM (active); in [8], 0.953 µM (active); in experiment [2] it was 0.757 µM (active). Besides, the Potency entry in experiment [4] is “inactive”.
`CC(C)=CCCC(C)=CC=CC1=CC2(C)CC1(C)C(C=C(C)CCC=C(C)C)CC2=O` (configuration not stated): the Potency entry in experiment [10] and in experiment [4] was “inactive” in each case.
Take `C=CCCC1(C(=O)c2ccccc2)C(=O)C(CC=C(C)C)=C(OC)C(CC=C(C)C)(CCC=C(C)C)C1=O` (configuration not stated): the results for the Potency in experiment [10], in experiment [8] and in [2] were 1.69 µM (active), 1.51 µM (active) and 1.69 µM (active), respectively. Also, in experiment [4], the Potency entry was “inactive”.
For the molecule `COC(=O)C1=C(C(=O)OC)[C@@H]2N(C)c3ccc(OC)cc3[C@@]23C[C@@H](C(=O)OC)N(C(=O)NC(C)(C)C)C3=N1`, the Potency in experiment [10] was 1.9 µM (active). In [4], the Potency entry was “inactive”.
`C=C(C)CCN1C(=O)NC(c2ccccc2)C(C(C)=O)=C1C` (configuration not stated): the Potency result in experiment [10], in experiment [8], in experiment [2] and in experiment [4] was “inactive” each time.
With `Cc1cc2c(nc1C)CCCN2CC(O)CN1CCN(C)CC1` (configuration not stated), the Potency entry in experiment [10], in [8], in [2], in experiment [3] and in experiment [4] was “inactive” throughout.
Turning to `COC(=O)[C@H]1O[C@@H](c2cc(OC)c(C)c(OC)c2OCc2ccccc2)[C@H](C)[C@@H]2O[C@]12C`, the Potency in [10] is 2.13 µM (active). Also, in experiment [4], the Potency entry is “inactive”.
